Test results: PubChem BioAssay (EPA / NIEHS)
“And” between values parts separate entries of the source, which are not always exact repeats. Identical values can stand only once. The source made the active and inactive calls. The calls were made as follows: active = hit-call score of the fitted dose curve at least 0.9, where 1 is the maximum; inactive = score below 0.9.

read-out: E-selectin (Homo sapiens) (UniProt P16581); test: BSK_SAg_Eselectin: BioMAP Diversity Plus: SAg Assay for Eselectin Biomarker Activity (AID 2283091); settings: primary human HUVEC with PBMC; actives raise or lower the signal
Experimental: BSK_SAg is a cell-based, multiplexed-readout assay that uses umbilical vein endothelium and peripheral blood mononuclear cells, a human vascular primary cell co-culture, with measurements taken at 24 hours after chemical dosing in a 96-well plate.BSK_SAg_Eselectin is an assay component measured in the BSK_SAg assay. It measures E-selectin antibody related to regulation of gene expression using ELISA technology.Data from the assay component BSK_SAg_Eselectin was analyzed into 1 assay endpoint. This assay endpoint, BSK_SAg_Eselectin, was analyzed with bidirectional fitting relative to DMSO as the negative control and baseline of activity. Using a type of binding reporter, gain or loss-of-signal activity can be used to understand changes in the signaling as they relate to the gene SELE. Furthermore, this assay endpoint can be referred to as a primary readout, because this assay has produced multiple assay endpoints where this one serves a signaling function. To generalize the intended target to other relatable targets, this assay endpoint is annotated to the cell adhesion molecules intended target family, where the subfamily is selectins.
The levels of cell surface (or secreted, indicated by the prefix "s") biomarker endpoints were measured by ELISA. Overt cytotoxicity to cells in confluent adherent cultures (all systems other than the BT system) was assessed by measuring total protein levels using sulforhodamine B (SRB) staining in parallel cultures at the time of biomarker measurements, indicated as SRB endpoints. For proliferation assays for adherent cell types, individual cell types are cultured at sub-confluence and relative cell numbers quantified by SRB staining at time points optimized for each system (48 h: 3C and CASM3C systems; 72 h: BT and HDF3CGF systems; 96 h: SAg system). SRB was performed by staining cells with 0.1% SRB after fixation with 10% TCA and reading wells at 560 nm.Viability and proliferation of PBMC (T cells) was quantified by Alamar Blue reduction for the SAg and BT systems. For PBMC viability (referred to as PBMC Cytotoxicity within the assay endpoint names), cells were plated (75,000/well in a 96-well plate) and then chemical samples added for 1 h before addition of activators, SEB and TSST-1 (20 ng/mL final concentration each). Cells were incubated for 90 h. Then, Alamar Blue (20 uL/well) (Invitrogen, Cat DAL1100) was added for 6 h, and the plates were read with a fluorescence microplate reader at 546/580 nm (excitation/emission). For PBMC proliferation, cells were plated and activated as above but incubated for only 16 h prior to addition of Alamar Blue. Plates were read after 6 h.

Sequence of E-selectin (Homo sapiens) (P16581 whole entry, looked up): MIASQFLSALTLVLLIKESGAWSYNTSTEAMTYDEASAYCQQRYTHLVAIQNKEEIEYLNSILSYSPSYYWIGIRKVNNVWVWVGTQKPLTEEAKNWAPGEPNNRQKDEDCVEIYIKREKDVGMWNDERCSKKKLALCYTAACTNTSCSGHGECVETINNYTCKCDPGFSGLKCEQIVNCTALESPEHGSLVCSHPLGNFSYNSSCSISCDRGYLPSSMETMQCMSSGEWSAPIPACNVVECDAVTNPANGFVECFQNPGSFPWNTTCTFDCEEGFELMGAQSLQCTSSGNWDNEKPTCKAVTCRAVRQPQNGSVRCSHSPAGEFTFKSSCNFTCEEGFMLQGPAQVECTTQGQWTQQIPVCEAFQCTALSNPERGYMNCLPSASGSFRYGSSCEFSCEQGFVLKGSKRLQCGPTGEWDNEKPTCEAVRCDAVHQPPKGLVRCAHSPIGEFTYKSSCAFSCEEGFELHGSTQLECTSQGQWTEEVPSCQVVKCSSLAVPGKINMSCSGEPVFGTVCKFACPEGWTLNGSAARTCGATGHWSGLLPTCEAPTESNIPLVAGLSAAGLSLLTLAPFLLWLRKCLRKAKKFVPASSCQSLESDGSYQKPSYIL

Structure (SMILES) | outcome | AC50
CC(C)(C)c1cccc(O)c1 | inactive | –
C=CC(=O)OCC(CO)(COC(=O)C=C)COC(=O)C=C | – | 0.333 µM (active)
OCC(F)(OC(F)(F)C(F)(OC(F)(F)C(F)(F)C(F)(F)F)C(F)(F)F)C(F)(F)F (stereo not given) | – | 2.96 µM (active) and 3.23 µM (active)
CCCCN(CCO)CCO | inactive | –
NC(=O)c1c(Cl)cccc1Cl | inactive | –
C=C(C)C(=O)OCCC(F)(F)C(F)(F)C(F)(F)C(F)(F)C(F)(F)C(F)(F)C(F)(F)C(F)(F)F | inactive | –
CCOC(=O)CCCCCCCCC(=O)OCC | inactive | –
CC(=O)OCC=C(C)CCC=C(C)CCC=C(C)C | inactive | –
CCCCCCCCCCCCS | inactive | –
c1ccc(OCCOc2ccccc2)cc1 | inactive | –
O=C(c1ccc(OCCN2CCCCC2)cc1)c1c(-c2ccc(O)cc2)sc2cc(O)ccc12 | – | 37.4 µM (active)
O=C(O)C(F)(F)C(F)(F)C(F)(F)C(F)(F)C(F)(F)C(F)(F)C(F)(F)C(F)F | inactive | –
CCOC(=O)C=Cc1ccccc1 | inactive | –
CC(=O)CCC=C(C)CCC=C(C)C | inactive | –
CCCO[Si](OCCC)(OCCC)OCCC | inactive | –
CC1(C)[C@H](C=C(Cl)Cl)[C@H]1C(=O)OCc1cccc(Oc2ccccc2)c1 | inactive | –
C=C(C)C(N)=O | inactive | –
O=C(O)C(F)(F)OC(F)(F)C(F)(F)OC(F)(F)C(F)(F)C(F)(F)C(F)(F)F | inactive | –
COc1ccccc1NC(=O)CC(C)=O | inactive | –
CC(=O)OC(C)(C)C1CC=C(C)CC1 (stereo not given) | inactive | –

Structure (SMILES) | outcome | AC50
CC(C)CCCC(C)(C)O | inactive | –
CCCCCCCCCC(=O)OCC | – | 20 µM (active)
CCn1cc(C(=O)O)c(=O)c2ccc(C)nc21 | inactive | –
C[C@]12CC[C@@H]3c4ccc(O)cc4CC[C@H]3[C@@H]1CC[C@@H]2O | inactive | –
O=S(=O)(O)C(F)(F)C(F)(F)OC(F)(F)C(F)(F)F | inactive | –
C=C1CC/C=C(\C)CC[C@@H]2[C@@H]1CC2(C)C | – | 20 µM (active)
CC/C(=C(\c1ccccc1)c1ccc(OCCN(C)C)cc1)c1ccccc1 | – | 11.6 µM (active) and 12.5 µM (active)
CC(C)Cc1ccc(C(C)C(=O)O)cc1 (stereo not given) | inactive | –
c1ccc2c(c1)-c1ccc3ccc4cccc5cc-2c1c3c45 | inactive | –
OCCN1CCOCC1 | inactive | –
CCCCOCCOCCO | inactive | –
CCC(=O)OCC=Cc1ccccc1 | inactive | –
CC(=O)c1ccc(C)cc1 | inactive | –
Nc1ccc(N)c([N+](=O)[O-])c1 | inactive | –
CC1=CC(C)C(C=O)C(C)C1 (stereo not given) (tested in a mixture with another compound) | inactive | –
c1ccc(Sc2ccccc2)cc1 | – | 30.2 µM (active)
O=C1OC2(c3ccc(O)cc3Oc3cc(O)ccc32)c2ccccc21 | inactive | –
O=S1(=O)CC(Cl)(Cl)C(Cl)(Cl)C1 | – | 0.224 µM (active)
C#C[C@]1(O)CC[C@H]2[C@@H]3CCc4cc(O)ccc4[C@H]3CC[C@@]21C | inactive | –
C=C(F)C(=O)OC(C(F)(F)F)C(F)(F)F | inactive | –
